Furin inhibitor = blocks human furin protease activity. purified furin, fluorogenic substrate cleavage. 0.061% of 220,000 active. P09958. inhibition, % at 20 µM or 30 µM; in the data active = inhibition above about 25%
PKD1 kinase inh = PKD1 (human) kinase inhibition | PKD1 kinase fluorescence polarization assay | inhibition, % (concentration not given with the values) | 0.056% of 200,000 active | AID 797; in the data active = inhibition above about 50%
Redox H2O2 prof = compounds producing H2O2 with reducing agent – biochemical, NIH compound library profiling, artefact control for MLSCN library redox annotation, primary screen | DTT-dependent redox cycling H2O2, phenol red/HRP absorbance; 100% = 100 µM peroxide control, 0% = buffer | activation, % at 10 µM | 0.03% of 200,000 active | AID 878;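 active = activation of at least 50% relative to the plate's high and low controls in the primary single-dose screen; inactive = activation below 50%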;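 note: compound incubated with DTT at 0.8 mM final as the reducing agent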
FAS-TE inh = blocks the thioesterase domain of human fatty acid synthase | inhibition, % at 15 µM | 0.67% of 360,000 active | recombinant FAS-TE, OMFH fluorogenic substrate, fluorescence endpoint | P49327 | AID 602261;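 active = compounds whose normalised, plate-corrected inhibition of enzyme fluorescence in the single-dose primary screen is 50% or more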;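 note: 0% = DMSO with enzyme and 100% = substrate without enzyme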
UBC9 SUMO inh = inhibitors of human SUMOylation (UBC9) | P63279 | HTRF SUMOylation assay, SAE1/SAE2 + UBC9, in vitro | inhibition, % at 35 µM | 0.36% of 290,000 active | AID 2006; in the data active = inhibition above about 50%, passing the limit was not always enough
Target sequence (P63279 whole entry, looked up): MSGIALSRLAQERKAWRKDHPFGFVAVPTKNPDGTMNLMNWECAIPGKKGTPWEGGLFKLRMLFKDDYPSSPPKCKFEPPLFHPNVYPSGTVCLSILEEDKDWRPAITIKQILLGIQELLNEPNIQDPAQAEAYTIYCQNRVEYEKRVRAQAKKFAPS
p97 inhibitor = human p97 ATPase inhibition. P55072. recombinant p97 ATPase, Kinase-Glo ATP luminescence, 3 h. inhibition, % at 8 µM. 0.42% of 220,000 active; in the data active = inhibition above about 15%;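 note: 0% = DMSO vehicle and 100% = wells lacking enzyme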
FAS-TE conf = confirmation of human fatty acid synthase thioesterase inhibitors; recombinant FAS-TE, OMFH fluorogenic substrate, fluorescence; shares compounds with FAS-TE inh; inhibition, % at 15 µM; 45% of 2,300 active;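 active = compounds inhibiting the enzyme by at least 50% at 15 µM in any one of the replicates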;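 note: 0% = enzyme with DMSO only and 100% = wells lacking enzyme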
Active calls of the source: *. Hits are enriched below; roughly 1.2% of the tested compounds scored in any of these assays.

For Cc1ccc(NC(=O)c2cc(C)n(-c3ccccc3)c2C)cc1 the results were Furin inhibitor -0.3, PKD1 kinase inh -10.1, Redox H2O2 prof 0.4, FAS-TE inh 15.9, UBC9 SUMO inh 3.9 and p97 inhibitor 1.1.
For COc1ccc(-c2cc(C)no2)cc1S(=O)(=O)N1CCN(c2ccc([N+](=O)[O-])cc2)CC1 the results were FAS-TE inh 50.3*, UBC9 SUMO inh 19.0 and FAS-TE conf 32.4.
`CC1(C(=O)NS(=O)(=O)c2ccc(C#N)cc2)CCN1C(=O)Cc1ccc(Cl)cc1Cl` (configuration not stated) gave FAS-TE inh 55.0* and FAS-TE conf 70.4*.
`COc1ccc(-c2nnc(SC)nc2-c2ccc(OC)c([N+](=O)[O-])c2)cc1[N+](=O)[O-]` gave FAS-TE inh 69.2* and FAS-TE conf -1.0.
`COc1cc(CCc2ccccc2)c(C(=O)O)c(O)c1C/C=C(/C)CCC=C(C)C` gave FAS-TE inh 87.4* and FAS-TE conf 59.2*.
For COc1ccc(F)cc1S(=O)(=O)Nc1cc2c3c(c1)CCC(=O)N3CCC2 the results were FAS-TE inh -7.7.
For O=C(COC(=O)c1cccc([N+](=O)[O-])c1)NC1CCCC1 the results were FAS-TE inh 61.1*, UBC9 SUMO inh 0.5 and FAS-TE conf 67.6*.
`Cc1ccccc1CS(=O)(=O)c1nnc([C@H](Cc2ccccc2)NC(=O)OC(C)(C)C)o1` gave Furin inhibitor -20.2, PKD1 kinase inh -5.0, Redox H2O2 prof 0.4, FAS-TE inh 63.6*, UBC9 SUMO inh 35.5, p97 inhibitor 1.8 and FAS-TE conf 26.8*.
Cc1cc(C)c(NS(=O)(=O)c2ccccc2)c(C)c1NS(=O)(=O)c1ccccc1 was read as FAS-TE inh 3.5.
`C[C@@H]1CN([C@H](C)CO)C(=O)c2cc(NC(=O)Nc3ccc(F)cc3)ccc2O[C@@H](C)CCCCO[C@H]1CN(C)S(=O)(=O)c1cccs1` gave FAS-TE inh 81.2* and FAS-TE conf 77.8*.
CC1N(C)c2cc(NC(=O)c3cccs3)c(P(=O)(Nc3ccc([N+](=O)[O-])cc3)N3CCOCC3)cc2C1(C)C (configuration not stated) was read as Furin inhibitor -9.9, PKD1 kinase inh -0.2, Redox H2O2 prof -1.6, FAS-TE inh 52.4*, UBC9 SUMO inh -1.1, p97 inhibitor 8.5 and FAS-TE conf 34.0.
Screening COCOCCn1cc(CN2CCS(=O)(=O)N(Cc3ccc(-c4cccc(N(C)C)c4)cc3)C(C(C)C)C2=O)nn1 (configuration not stated) returned FAS-TE inh 41.8.
Screening O=C(Cn1c(Cn2c(-c3cnccn3)nc3ccccc32)nc2ccccc21)c1ccc(OC(F)(F)F)cc1 returned FAS-TE inh 13.3.
For Cc1ccc(S(=O)(=O)c2nc(S(C)(=O)=O)sc2N2CCC(C(N)=O)CC2)cc1 the results were FAS-TE inh -8.0 and UBC9 SUMO inh 13.8.
For O=C(c1ccco1)N1CCN(C(=O)C2CC(=O)N(c3ccc(Cl)cc3)C2)CC1 (configuration not stated) the results were FAS-TE inh -3.7 and UBC9 SUMO inh 11.1.
`COCCNC(=O)c1cc(S(=O)(=O)N(C)C2CCCCC2)ccc1Cl` gave FAS-TE inh -2.8.
Screening CC(C)C[C@@]12C(=O)N(c3cccc(Cl)c3)C(=O)N1[C@H](c1ccc(Br)cc1)[C@@H]1C(=O)N(C(C)(C)C)C(=O)[C@@H]12 returned FAS-TE inh 49.8.
For CC(=O)CSc1nc2ccc(Nc3nc(N4CCOCC4)nc(N4CCOCC4)n3)cc2s1 the results were Furin inhibitor -12.1, PKD1 kinase inh 2.5, Redox H2O2 prof 0.2, FAS-TE inh 35.7, UBC9 SUMO inh 8.7 and p97 inhibitor 0.5.
For COc1ccc(-c2[nH]n(-c3ccc([N+](=O)[O-])cc3)c(=O)c2C=NCCN2CCNCC2)cc1 the results were Furin inhibitor -8.2, PKD1 kinase inh 6.3, Redox H2O2 prof 0.8, UBC9 SUMO inh 10.6 and p97 inhibitor 3.3.
Screening CCOc1ccc(C(C(=O)NCC2CCCO2)N(Cc2cccnc2)C(=O)c2snc(C(N)=O)c2N)cc1 (configuration not stated) returned FAS-TE inh -5.2 and UBC9 SUMO inh 1.0.
